In PubChem BioAssay (NCATS) one finds activation, viability and Potency data, which are given here for 20 molecules.

“And” between values parts separate entries of the source, which are not always exact repeats. Equal entries are not always repeated. Results filed as inconclusive are left out. Unmarked numbers belong to inactive results. The source made the active and inactive calls. Calls follow the shape of the dose curve; as a rule, active = well fitted curve in the direction sought with a large enough effect; inconclusive = small, poorly fitted or top-dose-only effect, or another doubt; inactive = no such curve, though single readings can be large; an effect the other way counts as inactive or inconclusive.

Test [1] addresses Cellular tumor antigen p53 (Homo sapiens) (UniProt P04637). Description: Primary qHTS for small molecule compounds that upregulate eGFP-tagged delta133p53alpha (in N-terminal) cells. (AID 2060322). Also: nearly all actives have a fitted effect of over 75% in size.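 As to activation: cells pre-induced with doxycycline then dosed without doxycycline; series mostly up to about 56 µM; 0% = DMSO vehicle and 100% = reference activator.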 The following applies: NCI-H358 eGFP-delta133p53alpha fluorescence, 24 h; activation: hits give high values. In short, it runs like this: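 NCI-H358 cells pre-induced 24 h with 10 ng/ml doxycycline for eGFP-delta133p53alpha, plated dox-free and exposed 24 h at 37C to titrated compounds. Fixed, Hoechst-stained; gated GFP peak intensity by laser scanning cytometry, normalized to DMSO (0%) and 57.5 uM 5-azacytidine (100%).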

Test [2] is described as follows: BET inhibitor-based combinations targeting novel dependencies in MECOM-rearranged (r) AML: SET-2 cell line (AID 2202231). Also: nearly all actives have a fitted effect of over 35% in size.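 As to viability: plate controls were DMSO treated cells for no effect and wells without cells for full effect.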 The following applies: SET-2 AML cells viability, CellTiter-Glo luminescence, 48 h; viability: hits give low values, concentration not given here. In short, it runs like this:
(§1)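 Each compound was tested at eleven concentrations on cells seeded at 500/well. After two days' incubation, ATP-based luminescence reported viability; responses relative to DMSO and blank wells yielded AUC and cell-line-centred Z-AUC.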

Test [3] in a line: BET inhibitor-based combinations targeting novel dependencies in MECOM-rearranged (r) AML: OCI-AML3 cell line (AID 2202232). Also: nearly all actives have a fitted effect of over 35% in size. The note with it: Potency: OCI-AML3 viability. In short, it runs like this:
as §1

Test [4] is described as follows: BET inhibitor-based combinations targeting novel dependencies in MECOM-rearranged (r) AML: UCSD-AML1 cell line (AID 2202235). Also: nearly all actives have a fitted effect of over 40% in size. Put shortly:
(§2)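 First, 500 cells per well were seeded; next, drugs were pinned as 11-point doses; then plates sat 48 hr in the incubator; finally CellTiter-Glo was added and luminescence read, with AUC and Z-AUC computed.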

The nature of test [5]: BET inhibitor-based combinations targeting novel dependencies in MECOM-rearranged (r) AML: AML-191 cell line (AID 2202236; also: nearly all actives have a fitted effect of over 35% in size). In short, it runs like this:
as §1

Test [6] is described as follows: BET inhibitor-based combinations targeting novel dependencies in MECOM-rearranged (r) AML: AML-194 cell line (AID 2202237; also: nearly all actives have a fitted effect of over 40% in size). Put shortly: as §1
A short description of test [7]: BET inhibitor-based combinations targeting novel dependencies in MECOM-rearranged (r) AML: HNT-34 cell line (AID 2202234). Also: nearly all actives have a fitted effect of over 35% in size. Put shortly:
as §2

The nature of test [8]: BET inhibitor-based combinations targeting novel dependencies in MECOM-rearranged (r) AML: MV-4-11 cell line (AID 2202233). Also: nearly all actives have a fitted effect of over 45% in size. In short, it runs like this: as §2
Potency is read from the fitted curve at half-maximal effect.

Sequence of Cellular tumor antigen p53 (Homo sapiens) (P04637 whole entry, looked up): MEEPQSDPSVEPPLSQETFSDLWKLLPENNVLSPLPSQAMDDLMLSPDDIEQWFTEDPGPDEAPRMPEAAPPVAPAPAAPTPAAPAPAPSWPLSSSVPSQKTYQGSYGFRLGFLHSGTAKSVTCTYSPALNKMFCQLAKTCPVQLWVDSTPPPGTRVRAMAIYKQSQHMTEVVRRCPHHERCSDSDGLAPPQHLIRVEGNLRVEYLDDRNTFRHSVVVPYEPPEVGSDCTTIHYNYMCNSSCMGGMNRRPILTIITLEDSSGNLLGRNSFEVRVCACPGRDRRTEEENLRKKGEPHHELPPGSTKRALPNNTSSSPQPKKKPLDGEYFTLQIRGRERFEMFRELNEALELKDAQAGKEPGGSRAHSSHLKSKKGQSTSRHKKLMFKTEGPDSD

Broadly, the viability is a read-out of living cells in per cent, often relative to untreated cells. Turning to `c1cc(-c2sc(-c3ccncc3)c(-c3ccncc3)c2-c2ccncc2)ccn1`, the activation in test [1] was 6.76%. Besides, the viability in test [2] is 103%. In addition, the Potency result in test [3], in test [4], in test [5] and in test [6] was “inactive” in each case.
With `CCCc1nc(C(C)(C)O)c(C(=O)O)n1Cc1ccc(-c2ccccc2-c2nn[nH]n2)cc1`, in test [1], the activation was -5.2%. Besides, the viability in test [2] is 116%. Further, the Potency entry in test [3], in test [7], in test [4], in test [5] and in test [6] was “inactive” in each case.
For the molecule `CCc1cc(Nc2nccc(-c3c(-c4ccc(OC)c(C(=O)Nc5c(F)cccc5F)c4)nc4ccccn34)n2)c(OC)cc1N1CCC(N2CCN(S(C)(=O)=O)CC2)CC1`, in test [1], the activation was 14.2% and 2.68%. The viability in test [2] is 113%. Moreover, the Potency entry in test [3] was “inactive”. Further, the Potency in test [4] is 10.5 µM (active); in test [5], 11.8 µM (active).
In the case of `CCN(CC)CCCCNc1ncc2c(n1)N(C)C(=O)N(c1c(Cl)c(OC)cc(OC)c1Cl)C2`, the activation in test [1] was -7.31%. Further, the Potency in test [2] is 18.6 µM (active); in test [8], 14.8 µM (active); in test [7] it was 10.5 µM (active).
As for `CCCNS(=O)(=O)Nc1ncnc(OCCOc2ncc(Br)cn2)c1-c1ccc(Br)cc1`, the activation in test [1] is -5.9%. Besides, the viability in test [2] is 97.8%. The Potency entry in test [3] and in test [6] was “inactive” throughout.
`CC(C)OC(=O)C(C(=O)OC(C)C)=C1SC=CS1`: the activation in test [1] was 3.95% and 27.9%. The viability in test [2] is 105%. The Potency result in test [3], in test [7] and in test [5] was “inactive” throughout.
Take `O=C(O)c1cc(=O)c2c(OCC(O)COc3cccc4oc(C(=O)O)cc(=O)c34)cccc2o1`: the activation in test [1] was 19.8%. Moreover, the viability in test [2] was 114%. The Potency entry in test [3], in test [7], in test [5] and in test [6] was “inactive” in each case.
As to `CC(C)C[C@H](NC(=O)CNC(=O)c1cc(Cl)ccc1Cl)B1OC(=O)CC(CC(=O)O)(C(=O)O)O1` (stereo partly drawn), the Potency in test [1] was 9.68 µM (active); in test [2], 0.118 µM (active); in test [8], 0.132 µM (active); in test [7] it was 0.132 µM (active); in test [4], 0.166 µM (active); in test [5] it was 0.166 µM (active). For the same molecule, the Potency in test [6] is 0.186 µM (active).
Regarding `CN1C(=O)C[C@H](C(=O)N[C@@H](Cc2cnc[nH]2)C(=O)N2CCC[C@@H]2C(N)=O)NC1=O`, in test [1], the activation is 8.59%. For the same molecule, the viability in test [2] is 98.4%. The Potency was 18.6 µM (active) in test [3] and 20.9 µM (active) in test [5]. In addition, the Potency entry in test [4] and in test [6] was “inactive” in each case.
In the case of `CCOc1cc(N2CCC(O)CC2)ccc1Nc1ncc2c(n1)N(C)c1ccccc1C(=O)N2C`, the activation in test [1] was 72.4%. The Potency was 14.8 µM (active) in test [2], 2.95 µM (active) in test [8], 14.8 µM (active) in test [7] and 8.33 µM (active) in test [4].
Consider `Cc1ccc(/C=N/NC(=O)c2ccccc2Oc2ccccc2)o1`, for which the activation in test [1] was -11.8%. In test [2], the viability is 107%. Moreover, the Potency entry in test [3], in test [5] and in test [6] was “inactive” in each case.
For the molecule `Cn1cnc(=N)c2[nH]cnc21`, the activation in test [1] is 10.7%. Moreover, the viability in test [2] was 111%. Moreover, the Potency result in test [8], in test [7], in test [4], in test [5] and in test [6] was “inactive” in each case.
As for `Cn1c(=O)c2c(ncn2CC(O)CO)n(C)c1=O` (stereo not drawn), the activation in test [1] was 5.02% and 16.6%. The viability in test [2] is 118%. The Potency entry in test [8], in test [7], in test [4], in test [5] and in test [6] was “inactive” throughout.
On to `CCCCCCCCCCCCCCCC(=O)O[C@H]1[C@@H](O)[C@@H](O)[C@@H]([C@H](NC(=O)[C@@H]2C[C@@H](CCC)CN2C)[C@H](C)Cl)O[C@@H]1SC`, for which, in test [1], the activation was 17.9%. In addition, in test [2], the viability was 108%. Further, the Potency in test [8] was 16.6 µM (active).
Consider `CC(=O)OC1C(C)OC(Oc2c(-c3ccc(O)cc3)oc3cc(O)cc(O)c3c2=O)C(O)C1OC(C)=O` (stereo not drawn), for which the activation in test [1] was 34.7%. Moreover, the viability in test [2] was 114%. Further, the Potency entry in test [3], in test [7], in test [4], in test [5] and in test [6] was “inactive” each time.
For the molecule `Cc1cc2cc3c(C)cc(=O)oc3c(C)c2o1`, the activation in test [1] was -5.86% and 16.7%. For the same molecule, the viability in test [2] is 111%. Further, the Potency entry in test [8], in test [7], in test [4], in test [5] and in test [6] was “inactive” throughout.
Take `COc1ccc(COc2cc3oc(=O)c4cc(C(C)O)ccc4c3cc2OC)cc1` (stereo not drawn): in test [1], the activation was 0.91%. The viability in test [2] is 86.4%. The Potency is 14.8 µM (active) in test [3] and 20.9 µM (active) in test [5].
For `O=C1c2ccccc2-[n+]2ccc3c([nH]c4ccccc43)c21`, the Potency in test [1] is 15.3 µM (active); in test [2], 2.63 µM (active); in test [8], 1.48 µM (active); in test [7] it was 1.86 µM (active); in test [4], 1.86 µM (active); in test [5], 1.66 µM (active). Moreover, the Potency in test [6] was 2.35 µM (active).
For `CC(S)C(=O)NCC(=O)O` (stereo not drawn), the activation in test [1] is 9.72%. For the same molecule, the viability in test [2] was 114%. Besides, the Potency in test [3] is 8.33 µM (active). Besides, the Potency entry in test [7], in test [4] and in test [6] was “inactive” each time.
Take `Cn1cc(-c2ccc3nnc(Sc4ccc5ncccc5c4)n3n2)cn1`: in test [1], the activation is -0.663%. Besides, in test [2], the viability was 107%. The Potency result in test [3], in test [5] and in test [6] was “inactive” throughout.
